Measurements published in PubChem BioAssay (NCI).
The panel holds about 79,000 compounds, 15% with a hit somewhere; the sample as a whole holds those more often. Activity calls are given as the source filed them. Rule as the data show it: active = growth inhibition above about 70%; inactive = the rest.

Experiment: NCI Yeast Anticancer Drug Screen. Data for the bub3 strain (AID 167)
Details: S. cerevisiae bub3 mutant strain, at 50.0 µM (retest, dose inferred, filed as 5.0), stronger effect = higher value
Outline: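 Inhibition values come from growth of compound-treated mutant yeast normalised to vehicle-treated controls.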

SMILES	growth inhibition
COc1ccc(-c2c(CO)cc(OC)c(OC)c2OC)c(CO)c1	43% (inactive)
C(=C\c1cnnc2ccccc12)/c1ccco1	27% (inactive)
CCCCCCCCNc1ccc(Cl)cc1	97% (active)
Cc1ccc2ccc(C(Nc3ccccc3)c3ccncc3)c(O)c2n1 (stereo not given)	92% (active)
c1ccc(C2=NOC3(c4ccccc4)SC4CCCCC4CN23)cc1 (stereo not given)	97% (active)
COc1ccc(C(=O)Nc2ccccc2[N+](=O)[O-])cc1	13% (inactive)
CC(=O)CC(C)=NCCN=C(C)CC(C)=O.[Pd]	60% (inactive)
Cc1cc2oc3c(ccc(=O)n3C)c(=O)c2c(C)c1Cl	10% (inactive)
CCCOc1ccc(/C=N/NC(N)=S)cc1	70% (active)

Same assay, conditions: S. cerevisiae bub3 mutant strain, at 50.0 µM, stronger effect = higher value

SMILES	growth inhibition
Cc1cccc2c1C(=O)N(CC[P+](c1ccccc1)(c1ccccc1)c1ccccc1)C2=O	70.5% (active)
CCCCCN=Cc1c(O)c(O)c(C(C)C)c2cc(C)c(-c3c(C)cc4c(C(C)C)c(O)c(O)c(C=NCCCCC)c4c3O)c(O)c12	30% (inactive)
CCN(CC)CCNc1ccc(C)c2sc3ccc(OC)cc3c(=O)c12	1% (inactive)
O=S(=O)(c1ccc(NC(=S)NCc2ccncc2)cc1)N1CCCCC1	9.35% (inactive)
Nc1nn2c(C(Br)Br)cc(C(Br)Br)nc2c1[N+](=O)[O-]	99.5% (active)
O=C1C=CC(=O)N1c1ccccc1 (tested in a mixture with another compound)	95.2% (active)
O=C(O)CCSc1ncnc2nc[nH]c12	-18.8% (inactive)
CCN(CC)CCCC(=O)Nc1cc(OC)cc2cccnc12	-1.85% (inactive)
CC(=O)OC(C#N)CC(C)(C)/[N+]([O-])=[N+](\[O-])C(C)(C)CC(C#N)OC(C)=O (stereo not given)	68.1% (inactive)
ICCCCCCCCCC[n+]1ccc2ccccc2c1	92.7% (active)
Clc1ccc(C(c2ccc(Cl)cc2)c2cncnc2)cc1	84.2% (active)
NC1=NC(c2ccccc2)CC(c2cc(Cl)cc(Br)c2O)=N1 (stereo not given)	-0.8% (inactive)
CC(NNC(=S)NCc1ccccc1)c1cc2ccccc2cn1 (stereo not given)	83.7% (active)
C=CCOC(=O)CC(O)C(=O)OCC=C (stereo not given)	7.85% (inactive)
OC(C(=Nc1ccccc1)c1ccccc1)c1ccccc1 (stereo not given)	97.8% (active)
C=CC1(NC(=O)c2ccccc2)CCC(C(C)(C)C)CC1 (stereo not given)	49.9% (inactive)
CCN(CC)CC(O)c1ccnc2c(O)cccc12 (stereo not given)	0.1% (inactive)
COc1ccc(-c2c(CO)cc(OC)c(OC)c2OC)c(CO)c1	98.7% (active)
C(=C\c1cnnc2ccccc12)/c1ccco1	18.8% (inactive)
CCCCCCCCNc1ccc(Cl)cc1	74.1% (active)
Cc1ccc2ccc(C(Nc3ccccc3)c3ccncc3)c(O)c2n1 (stereo not given)	81.1% (active)
c1ccc(C2=NOC3(c4ccccc4)SC4CCCCC4CN23)cc1 (stereo not given)	90.2% (active)
COc1ccc(C(=O)Nc2ccccc2[N+](=O)[O-])cc1	19.2% (inactive)
CC(=O)CC(C)=NCCN=C(C)CC(C)=O.[Pd]	76.2% (active)
Cc1cc2oc3c(ccc(=O)n3C)c(=O)c2c(C)c1Cl	30.2% (inactive)
CCCOc1ccc(/C=N/NC(N)=S)cc1	63.7% (inactive)

Experiment: NCI Yeast Anticancer Drug Screen. Data for the mlh1 rad18 strain (AID 175)
Details: S. cerevisiae mlh1 rad18 strain growth inhibition; at 5.0 µM (retest, dose inferred, filed as 0.5); stronger effect = higher value
Outline: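 Steps: expose repair-defective yeast to compound; measure growth; express inhibition against vehicle-treated controls.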

SMILES	growth inhibition
COc1ccc(Cc2nc3ccccc3s2)cc1OC	73% (active)
CN(NC(=O)c1cccs1)C1=NCCCN1	23% (inactive)
Cc1cccc2c1C(=O)N(CC[P+](c1ccccc1)(c1ccccc1)c1ccccc1)C2=O	64% (inactive)
CCc1cc2c(cc1O)CC[C@@H]1[C@@H]2CC[C@]2(C)[C@@H](O)CC[C@@H]12	3% (inactive)
C[n+]1c2ccc(Cl)cc2nc2cc(-c3ccccc3)ccc21	39% (inactive)
CCCCCN=Cc1c(O)c(O)c(C(C)C)c2cc(C)c(-c3c(C)cc4c(C(C)C)c(O)c(O)c(C=NCCCCC)c4c3O)c(O)c12	1% (inactive)
CCOC1(c2ccccc2)c2ccccc2S(=O)(=O)N1C (stereo not given)	18% (inactive)
CCN(CC)CCNc1ccc(C)c2sc3ccc(OC)cc3c(=O)c12	32% (inactive)
Cc1nc2c(cnn2-c2ccccc2)c(=O)o1	-115% (inactive)
O=S(=O)(c1ccc(NC(=S)NCc2ccncc2)cc1)N1CCCCC1	-27% (inactive)
Nc1nn2c(C(Br)Br)cc(C(Br)Br)nc2c1[N+](=O)[O-]	100% (active)
O=C1C=CC(=O)N1c1ccccc1 (tested in a mixture with another compound)	-1% (inactive)
O=C(O)CCSc1ncnc2nc[nH]c12	-7% (inactive)
COc1cccc(=O)cc1	3% (inactive)
CCN(CC)CCCC(=O)Nc1cc(OC)cc2cccnc12	2% (inactive)
COc1ccc(C2SCC(=O)N2c2ccc(-c3ccc(-n4c(-c5ccccc5)nc5ccccc5c4=O)cc3)cc2)cc1 (stereo not given)	18% (inactive)
CC(=O)OC(C#N)CC(C)(C)/[N+]([O-])=[N+](\[O-])C(C)(C)CC(C#N)OC(C)=O (stereo not given)	11% (inactive)
ICCCCCCCCCC[n+]1ccc2ccccc2c1	28% (inactive)
CCCCCc1[nH]nc(C(=O)OC)c1N=NN1CCOCC1	89% (active)
Clc1ccc(C(c2ccc(Cl)cc2)c2cncnc2)cc1	13% (inactive)

SMILES	growth inhibition
CC1=C(C(=O)Nc2cccc(Cl)c2)C(c2ccc([N+](=O)[O-])cc2)C(C(=O)Nc2cccc(Cl)c2)=C(C)N1	51% (inactive)
NC1=NC(c2ccccc2)CC(c2cc(Cl)cc(Br)c2O)=N1 (stereo not given)	-3% (inactive)
CC(NNC(=S)NCc1ccccc1)c1cc2ccccc2cn1 (stereo not given)	19% (inactive)
C=CCOC(=O)CC(O)C(=O)OCC=C (stereo not given)	-5% (inactive)
OC(C(=Nc1ccccc1)c1ccccc1)c1ccccc1 (stereo not given)	39% (inactive)
C=CC1(NC(=O)c2ccccc2)CCC(C(C)(C)C)CC1 (stereo not given)	-7% (inactive)
O=C(Nc1ccccc1-c1nn(CN2CCNCC2)c(=S)n(CN2CCNCC2)c1=O)C(F)(F)F	-2% (inactive)
CCN(CC)CCOc1c(I)cc(I)cc1I	1% (inactive)
CCN(CC)CC(O)c1ccnc2c(O)cccc12 (stereo not given)	1% (inactive)
O=[N+]([O-])c1ccc(-c2nc(/C=N/N3CCCCC3)cs2)o1	16% (inactive)
O=C(CCn1[nH]c(=O)c(Cl)c(Cl)c1=O)NNc1ccc([N+](=O)[O-])cc1[N+](=O)[O-]	2% (inactive)
COc1ccc(-c2c(CO)cc(OC)c(OC)c2OC)c(CO)c1	13% (inactive)
C(=C\c1cnnc2ccccc12)/c1ccco1	2% (inactive)
CCCCCCCCNc1ccc(Cl)cc1	40% (inactive)
Cc1ccc2ccc(C(Nc3ccccc3)c3ccncc3)c(O)c2n1 (stereo not given)	-5% (inactive)
c1ccc(C2=NOC3(c4ccccc4)SC4CCCCC4CN23)cc1 (stereo not given)	8% (inactive)
COc1ccc(C(=O)Nc2ccccc2[N+](=O)[O-])cc1	-13% (inactive)
CC(=O)CC(C)=NCCN=C(C)CC(C)=O.[Pd]	-9% (inactive)
Cc1cc2oc3c(ccc(=O)n3C)c(=O)c2c(C)c1Cl	11% (inactive)
CCCOc1ccc(/C=N/NC(N)=S)cc1	12% (inactive)
